Results published in PubChem BioAssay (NCATS).
Inconclusive results are not listed. Entries that show only a call come without a potency. Active and inactive are the calls of the source. Calls follow the shape of the dose curve; as a rule, active = well fitted inhibition curve with a large enough effect; inconclusive = small, poorly fitted or top-dose-only effect; inactive = flat fitted curve, though single readings scatter.

These molecules were tested against Phospholipid hydroperoxide glutathione peroxidase GPX4 (Homo sapiens) (UniProt P36969) (assay: Primary qHTS Assay for Inhibitors of Recombinant Selenoprotein Glutathione Peroxidase 4 (GPX4) (AID 1845192; also: nearly all actives have a fitted effect of over 65% in size)). Conditions: recombinant GPX4, GR-coupled NADPH fluorescence, 15 min; series mostly up to 50 µM.
In short: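 Steps: GPX4 plus compound, 30 min RT; add GR/GSH/NADPH master mix; start with cumene hydroperoxide; read 340/450 nm fluorescence at 0 and 15 min. Finals were 200 nM GPX4, 1 mM GSH, 0.5 mM CHP, 0.5 mM NADPH, 100 nM GR.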
Potency is read from the fitted curve at half-maximal effect.

Chain of Phospholipid hydroperoxide glutathione peroxidase GPX4 (Homo sapiens) (P36969 whole entry, looked up): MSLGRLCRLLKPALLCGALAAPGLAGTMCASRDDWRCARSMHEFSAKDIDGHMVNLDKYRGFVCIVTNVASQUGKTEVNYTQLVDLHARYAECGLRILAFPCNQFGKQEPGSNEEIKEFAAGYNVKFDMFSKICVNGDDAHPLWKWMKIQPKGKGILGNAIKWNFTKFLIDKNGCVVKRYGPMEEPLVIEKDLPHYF

| Compound | Potency |
| --- | --- |
| COCc1c(Cl)ccc2c1CC[C@H]2c1ncc[nH]1 | inactive |
| CC[C@@H](C)[C@@H]1OC2(C=C[C@H]1C)C[C@@H]1C[C@H](C/C=C(\C)[C@H](O[C@H]3C[C@H](OC)[C@H](O[C@H]4C[C@H](OC)[C@H](NC(C)=O)[C@H](C)O4)[C@H](C)O3)[C@H](C)/C=C/C=C3\CO[C@H]4[C@H](O)C(C)=C[C@@H](C(=O)O1)[C@@]34O)O2 (some centres undefined) | inactive |
| CN(C)c1cccc(Oc2cnc(Nc3cccc(O)c3)nc2)c1 | inactive |
| O=c1[nH]cnc2c([C@@H]3N[C@H](CO)[C@@H](O)[C@H]3O)c[nH]c12 | inactive |
| C=C(C)[C@@H]1CC=C(COC(=O)NC(=O)c2ncn3c(=O)n(C)nnc23)CC1 | inactive |
| C=C[C@@]1(C)CCC2C(=CCC3[C@]2(C)CCC[C@@]3(C)C(=O)O)C1 (some centres undefined) | inactive |
| O=C(Nc1cccc([N+](=O)[O-])c1)c1cccc(S(=O)(=O)N2CCCCCC2)c1 | inactive |
| OC1C=C2C3CN(Cc4cc5c(cc43)OCO5)C2CC1O (centres undefined) | inactive |
| CN1CCc2cc3c(cc2C(=O)Cc2cc4c(cc2C1)OCO4)OCO3 | inactive |
| CCOc1ccc(CCNC(=O)c2cc3sc(Cl)cc3n2C)cc1OCC | inactive |
| C=C1C(=O)O[C@@H]2C[C@H](C)[C@@H]3CC(=O)[C@H](O)[C@@]3(C)C[C@H]12 | inactive |
| COc1ccc(C2Oc3c(OC)cc(CCCO)cc3C2COC2OC(CO)C(O)C(O)C2O)cc1OC (centres undefined) | inactive |
| CC(C)=C[C@@H]1[C@H](CO[C@@H]2O[C@H](CO)[C@@H](O)[C@H](O)[C@H]2O)C1(C)C | inactive |
| C=CS(=O)(=O)NC1CCN(C(=O)CNc2cc(I)c(Cl)cc2OC)CC1 | inactive |
| N#Cc1cc(-c2ccnc(Nc3ccc(N4CCOCC4)cc3)n2)ccc1OC1CCOCC1 | inactive |
| CC(O)C(C)n1ncn(-c2ccc(N3CCN(c4ccc(OCC5COC(Cn6cncn6)(c6ccc(Cl)cc6Cl)O5)cc4)CC3)cc2)c1=O (centres undefined) | inactive |
| CCn1c(=O)c(-c2ccc(-c3cncs3)cc2Cl)cc2cnc(Nc3ccc(N4CCN(C)CC4)cc3)nc21 | inactive |
| CC(=O)O[C@]1(C(C)=O)CC[C@H]2[C@@H]3CCC4=CC(=O)CCC4=C3[C@@H](c3ccc(N(C)C)cc3)C[C@@]21C | inactive |
| Cc1c(F)ccc(C(=O)Nc2cc([N+](=O)[O-])ccc2N2CCN(C)CC2)c1Cl | inactive |
| CCOc1ccc(-n2c([C@@H](C)N(Cc3cccnc3)C(=O)Cc3ccc(OC(F)(F)F)cc3)nc3ncccc3c2=O)cc1 | inactive |

| Compound | Potency |
| --- | --- |
| CC(C)(C)OC(=O)c1ncn2c1C(C)(C)Nc1ccccc1-2 | inactive |
| CC[C@@H](C)Nc1cc(C(=O)NC2CC3CCC(C2)N3c2ccc(C(=O)C3CC3)cn2)c(C)cc1C(N)=O (some centres undefined) | 5.7 µM (active) |
| CCC/C=C/C=C/C1CC(O)C2(O)C(=O)OCC12 (centres undefined) | inactive |
| Cc1c(NC(=O)c2cc3c(s2)CCCC3)cccc1-c1cn(C)c(=O)c(Nc2ccc(C3C(=O)N(C)CCN3C)cc2)n1 (centres undefined) | inactive |
| O=c1ccc2ccc(OCCCCN3CCN(c4cccc5sccc45)CC3)cc2[nH]1 | inactive |
| COc1cc(-c2cn(C3CCc4c(F)cccc4N(CC(F)(F)F)C3=O)nn2)ccc1-n1cnc(C)c1 (centres undefined) | inactive |
| CC1CCCC(O)CC(=O)c2c(O)cc(O)cc2CC(=O)O1 (centres undefined) | inactive |
| CC(C)(O)/C=C/C(=O)[C@](C)(O)[C@H]1[C@H](O)C[C@@]2(C)[C@@H]3CC=C4[C@@H](C[C@H](O[C@@H]5O[C@H](CO)[C@@H](O)[C@H](O)[C@H]5O)C(=O)C4(C)C)[C@]3(C)C(=O)C[C@]12C | inactive |
| O=C1Nc2ccccc2-c2nc3ccccc3c(=O)n2-c2c(O)cccc21 | inactive |
| C=CC(=O)N1CCN(C(=O)CNc2cc(-c3ccccc3Cl)c(Cl)cc2OC)CC1 | inactive |
| Cn1c(CO)c(-c2ccccc2)c2cc([N+](=O)[O-])ccc21 | inactive |
| Cc1cn2c(n1)Cc1ccc(Cl)cc1C(c1ccc(N)cc1)=N2 | inactive |
| CCCc1cc(C)[nH]c(=O)c1CNC(=O)c1cc(-c2ccc(N3CCN(C(C)C)CC3)nc2)cc2c1cnn2C(C)C | inactive |
| CCC(C)/C=C(C)/C=C/C1=CC2=C(Cl)C(=O)C(C)(OC(C)=O)C(=O)C2(O)C(OC)O1 (centres undefined) | inactive |
| O=C(NNc1nc2cc(F)ccc2n2cccc12)c1cnccn1 | inactive |
| Cc1ccc(NC(=O)C(C)C)cc1C1CCN(Cc2ccc(Oc3ccc(F)c(F)c3)cc2)CC1 | inactive |
| C=C1[C@@H](OC(C)=O)CC[C@@]2(C)[C@@H](OC(C)=O)[C@H](OC(C)=O)C3=C(C)C[C@H](OC(=O)C(C)CC)[C@@H]([C@@H](OC(C)=O)[C@H]12)C3(C)C (some centres undefined) | inactive |
| O=[N+]([O-])c1ccc(Oc2ccc3c(c2)CCC(c2ccccc2)O3)nc1 (centres undefined) | inactive |
| CC(C)C[C@@H](C(=O)N[C@@H](Cc1ccc(OCc2ccccc2)cc1)C(=O)NC(C)(C)C)N(C)Cc1ccc(C(C)(C)C)cc1 | inactive |
